In ChEMBL document CHEMBL1961873, “Compounds: GSK PKIS; Assays: Nanosyn kinase panel” (2012):

Target: Macrophage colony-stimulating factor 1 receptor (Homo sapiens) (UniProt P07333)
Details: at 0.1 µM

Sequence of Macrophage colony-stimulating factor 1 receptor (Homo sapiens) (P07333 whole entry): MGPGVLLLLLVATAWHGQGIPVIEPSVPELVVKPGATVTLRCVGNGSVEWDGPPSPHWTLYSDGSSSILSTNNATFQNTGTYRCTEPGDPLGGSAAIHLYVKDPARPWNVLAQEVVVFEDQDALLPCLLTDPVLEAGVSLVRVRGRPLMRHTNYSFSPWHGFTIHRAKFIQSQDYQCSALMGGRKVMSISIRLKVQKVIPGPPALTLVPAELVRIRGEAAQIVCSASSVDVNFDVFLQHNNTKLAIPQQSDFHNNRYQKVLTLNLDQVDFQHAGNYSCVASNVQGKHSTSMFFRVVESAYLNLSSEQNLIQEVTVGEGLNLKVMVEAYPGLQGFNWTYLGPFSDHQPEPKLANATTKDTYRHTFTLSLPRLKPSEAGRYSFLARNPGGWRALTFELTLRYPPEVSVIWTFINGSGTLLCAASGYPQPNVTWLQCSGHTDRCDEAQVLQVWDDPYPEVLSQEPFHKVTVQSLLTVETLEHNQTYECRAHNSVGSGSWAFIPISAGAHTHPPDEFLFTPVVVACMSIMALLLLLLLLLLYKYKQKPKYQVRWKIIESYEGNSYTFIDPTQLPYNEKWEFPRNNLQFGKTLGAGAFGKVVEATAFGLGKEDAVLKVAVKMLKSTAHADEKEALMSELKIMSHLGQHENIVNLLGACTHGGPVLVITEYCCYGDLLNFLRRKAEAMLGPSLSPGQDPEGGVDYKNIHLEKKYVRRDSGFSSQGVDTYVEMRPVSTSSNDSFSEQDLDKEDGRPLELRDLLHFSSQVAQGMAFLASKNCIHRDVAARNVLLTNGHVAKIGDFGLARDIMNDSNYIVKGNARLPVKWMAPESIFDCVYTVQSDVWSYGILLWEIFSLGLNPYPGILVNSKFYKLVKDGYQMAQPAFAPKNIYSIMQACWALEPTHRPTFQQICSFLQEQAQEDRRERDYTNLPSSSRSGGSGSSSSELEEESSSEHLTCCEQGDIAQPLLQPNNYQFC

Structure (SMILES) | inhibition
Cc1cc(Cl)cc2c1NC(=O)C2=NNc1ccc(S(N)(=O)=O)cc1 | -2.64%
Cc1ccc(C(=O)NC2CC2)cc1-c1ccc2[nH]ncc2c1 | -5.43%
O=C(Nc1ccc(Oc2ccc3[nH]c(NC(=O)c4ccco4)nc3c2)cc1)Nc1cc(C(F)(F)F)ccc1F | 15.4%
NS(=O)(=O)c1ccc(-c2cc3ccncc3cc2OCc2ccccc2)cc1 | -0.56%
Cc1cc(O)cc(C)c1/C=C/c1cncc(C(=O)N(C)C)c1 | 1.52%
CN(c1ccc(NC(=O)Nc2ccc(OC(F)(F)F)cc2)cc1)c1ccnc(Nc2cccc(S(N)(=O)=O)c2)n1 | 42.6%
Cc1ccc(O)cc1Nc1ccnc2ccc(S(C)(=O)=O)cc12 | 5.71%
Cc1cc(-c2ccccn2)cc(C)c1/C=C/c1cncc(-c2nn[nH]n2)c1 | 1.45%
O=C1Nc2ccccc2/C1=C/Nc1ccc2[nH]c(=O)[nH]c2c1 | 11.9%
ON=C1CCc2cc(-c3nc(C4CCNCC4)[nH]c3-c3ccncc3)ccc21 | 2.19%
C[C@@H](Oc1cc(-n2cnc3ccc(OCC4CCN(C)CC4)cc32)sc1C(N)=O)c1ccccc1C(F)(F)F | -4.84%
Cc1nc(-c2ccccc2)n2nc(NCCCN3CCOCC3)ncc12 | 1.73%
[O-][S+]1CCN(Cc2ccc(-c3ccc4ncnc(Nc5ccc(OCc6ccccc6)c(Cl)c5)c4c3)o2)CC1 | -0.34%
Oc1cccc(-c2nc(-c3ccccc3)[nH]c2-c2ccncc2)c1 | 1.63%
Nc1nccc(-c2c(-c3ccc(F)cc3)ncn2CCCN2CCOCC2)n1 | 2.72%
Cc1ccc(Nc2ccnc(Nc3cccc(C(N)=O)c3)n2)cc1O | 12.7%

Target: Macrophage colony-stimulating factor 1 receptor (Homo sapiens) (UniProt P07333)
Details: at 1 µM

Structure (SMILES) | inhibition
CCn1c(-c2nonc2N)nc2c(C#CC(C)(C)O)nc(OCCNC)cc21 | 3.67%
COC(=O)Nc1nc2cc(Oc3ccc(NC(=O)Nc4cccc(Br)c4)cc3)ccc2[nH]1 | 43.2%
Nc1nccc(-c2c(-c3ccc(F)cc3)nn3cc(C(F)(F)F)ccc23)n1 | 7.32%
CN(C)CCCn1c(-c2nonc2N)nc2cnccc21 | 1.06%
COc1cc(Nc2nccc(-c3cnn4ncccc34)n2)cc(OC)c1 | 94.2%
C[C@@H](Oc1cc(-n2cnc3ccc(OC[C@@H](O)CO)cc32)sc1C(N)=O)c1ccccc1Cl | 9.24%
N#Cc1cccc(Nc2nccc(-c3cnn4ncccc34)n2)c1 | 79.4%
COc1cc(/C=N/Nc2ncnc3c2cnn3C(C)C)ccc1O | 42.3%
Nc1ccc(C#Cc2cncnc2Nc2ccc(OCc3cccc(F)c3)c(Cl)c2)cc1 | 3.9%
Cc1ccc2c(c1)/C(=N/Nc1ccc(S(N)(=O)=O)cc1)C(=O)N2 | 16.7%
NC(=O)c1cccc(Nc2nccc(Nc3cccc(F)c3)n2)c1 | 62.5%
NS(=O)(=O)c1ccc(NC=C2C(=O)Nc3ccc4ncsc4c32)cc1 | 85.5%
Cc1ccc2c(-c3ccnc(Nc4cccc(C(F)(F)F)c4)n3)c(-c3ccccc3)nn2n1 | 23.1%
NS(=O)(=O)c1ccc(N/N=C2\C(=O)Nc3ccc(Cl)cc32)cc1 | 31.8%
COC(=O)c1cncc(/C=C/c2c(C)cc(O)cc2C)c1 | 37.7%
COc1cccc(-n2ncc3c(N/N=C/c4ccc(S(C)(=O)=O)cc4)ncnc32)c1 | 22.5%
CN(C)C(=O)O[C@H]1CN[C@H](C#Cc2cc3ncnc(Nc4ccc(OCc5cccc(F)c5)c(Cl)c4)c3s2)C1 | 3.36%
Cc1cc(Cl)cc2c1NC(=O)C2=NNc1ccc(S(N)(=O)=O)cc1 | 8.32%
Cc1ccc(C(=O)NC2CC2)cc1-c1ccc2[nH]ncc2c1 | 4.56%
O=C(Nc1ccc(Oc2ccc3[nH]c(NC(=O)c4ccco4)nc3c2)cc1)Nc1cc(C(F)(F)F)ccc1F | 72.8%
NS(=O)(=O)c1ccc(-c2cc3ccncc3cc2OCc2ccccc2)cc1 | 1.76%
Cc1cc(O)cc(C)c1/C=C/c1cncc(C(=O)N(C)C)c1 | 5.32%
CN(c1ccc(NC(=O)Nc2ccc(OC(F)(F)F)cc2)cc1)c1ccnc(Nc2cccc(S(N)(=O)=O)c2)n1 | 86.1%
Cc1ccc(O)cc1Nc1ccnc2ccc(S(C)(=O)=O)cc12 | 15.8%
Cc1cc(-c2ccccn2)cc(C)c1/C=C/c1cncc(-c2nn[nH]n2)c1 | 12.3%
O=C1Nc2ccccc2/C1=C/Nc1ccc2[nH]c(=O)[nH]c2c1 | 48.2%
ON=C1CCc2cc(-c3nc(C4CCNCC4)[nH]c3-c3ccncc3)ccc21 | 0.63%
C[C@@H](Oc1cc(-n2cnc3ccc(OCC4CCN(C)CC4)cc32)sc1C(N)=O)c1ccccc1C(F)(F)F | 8.46%
